Experiment [1] is described as follows: optical density shifts of acrAB sulA E. coli – strain DRC41, OD650, 48 h, E. coli filamentation inducer project, primary screen (AID 1152).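 Further: E. coli MC1000 strain DRC41 lacking acrAB efflux pump and sulA.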 Particulars: higher = more signal, called active from +8 up or from −8 down.
A short description of experiment [2]: probe aLefty1 binding on compound microarray – biochemical, small-molecule microarray, 635/667 nm fluorescence, primary screen (AID 1153).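 Further: score merges spot fluorescence with signal-to-noise ratio from the scanned slide images.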 The note with it: higher = more signal.
Experiment [3] can be described thus: plasmodial surface anion channel blockers, osmotic lysis – cell-based, P. falciparum Indochina, OD700, 1 h, primary screen (AID 1154). The note with it: P. falciparum Indochina infected RBC osmotic lysis, higher = more signal, called active from +8 up or from −8 down.
Experiment [4] is described as follows: plasmodial surface anion channel blockers, osmotic lysis – cell-based, P. falciparum Indochina, OD700, 2 h, primary screen (AID 1155).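 Further: lysis reports solute entry through the parasite surface anion channel PSAC.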 Particulars: P. falciparum Indochina infected erythrocytes, higher = more signal, called active from +8 up or from −8 down.
A short description of experiment [5]: changes in parasitized red cell lysis, either direction – P. falciparum Indochina, OD700, 3 h, PSAC antagonist project, primary screen (AID 1156). Particulars: P. falciparum-infected erythrocytes, osmotic lysis, higher = more signal, called active from +8 up or from −8 down.
A short description of experiment [6]: plasmodial surface anion channel blockers, osmotic lysis – cell-based, P. falciparum Indochina, OD700, 18 h, primary screen (AID 1157). The note with it: P. falciparum Indochina infected erythrocytes, osmotic lysis OD700, 18 h; higher = more signal, called active from +8 up or from −8 down.
Experiment [7] is described as follows: S6 kinase pathway phospho-S6 level changes – cell-based, A549, cytoblot, luminescence, serum-stimulated, primary screen (AID 1158).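 Further: serum-stimulated A549 lung adenocarcinoma cells; signal is phosphorylated S6 detected by cytoblot immunostaining with HRP secondary.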 The note with it: 5 h, higher = more signal.
Experiment [8] has as its target NADPH oxidase 2 (Homo sapiens) (UniProt P04839). The experiment is described as follows: compounds shifting NOX2 Amplex Red fluorescence – cell-based, HEK293-NOX2, PMA-stimulated, NOX inhibitor project, primary screen (AID 1159). Further: test concentration not given here. The note with it: 45 min, higher = more signal, called active from +8 up or from −8 down.
Experiment [9] addresses NADPH oxidase 4 (Homo sapiens) (UniProt Q9NPH5). The experiment is described as follows: compounds shifting NOX4 Amplex Red fluorescence – cell-based, HEK293-NOX4, tetracycline-induced, NOX inhibitor project, primary screen (AID 1160). The note with it: HEK293-NOX4, Amplex Red H2O2 fluorescence, 45 min; higher = more signal, called active from +8 up or from −8 down.
Experiment [10] deals with NADPH oxidase 5 (Homo sapiens) (UniProt Q96PH1). Put plainly: compounds shifting NOX5 Amplex Red fluorescence – cell-based, HEK293-NOX5, NOX inhibitor project, primary screen (AID 1161). Particulars: HEK293-NOX5, ionomycin, 45 min, higher = more signal.
A short description of experiment [11]: compound effects on lung adenocarcinoma cell viability – A549, calcein-AM fluorescence, 48 h, basal, profiling panel (AID 1162). Further: test concentration not given here. Particulars: higher = more signal.
Experiment [12] can be described thus: compound effects on differentiated 3T3-L1 adipocyte viability – cell-based, 3T3-L1 adipocytes, calcein-AM fluorescence, 48 h, basal, profiling panel (AID 1163). Further: test concentration not given here. Particulars: 3T3-L1 adipocytes viability, higher = more signal.
Experiment [13] can be described thus: compound effects on hepatocellular carcinoma cell viability – HepG2, calcein-AM fluorescence, 48 h, basal, profiling panel (AID 1164). Further: test concentration not given here. The note with it: higher = more signal.
Experiment [14] in a line: compound effects on multiple myeloma cell viability – MM1S, calcein-AM fluorescence, 48 h, basal, profiling panel (AID 1165).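 Further: viability of MM1S multiple myeloma cells under basal unstimulated conditions; test concentration not given here.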 The note with it: higher = more signal.
A short description of experiment [15]: calcein-AM signal in unstimulated myeloma cells – cell-based, calcein-AM fluorescence, 48 h, PK04 Diversity Set, profiling panel (AID 1166).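 Further: cells grown under basal conditions without added stimulus; test concentration not given here.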 Particulars: RPMI8226 myeloma viability, higher = more signal.
Experiment [16] can be described thus: JC-1 mitochondrial signal, unstimulated HepG2 cells – cell-based, JC-1 fluorescence, 24 h, 100 nL compound, profiling panel (AID 1167). Further: test concentration not given here. The note with it: HepG2 mitochondrial potential, higher = more signal.
A short description of experiment [17]: JC-1 mitochondrial signal, unstimulated adipocytes – cell-based, JC-1 fluorescence, 3T3-L1 adipocytes, 24 h, 100 nL compound, profiling panel (AID 1168). Further: test concentration not given here. The note with it: JC-1 mitochondrial fluorescence, higher = more signal, called active from +8 up or from −8 down.
Experiment [18] can be described thus: JC-1 mitochondrial signal, unstimulated myeloma cells – cell-based, JC-1 fluorescence, RPMI8226, 24 h, 100 nL compound, profiling panel (AID 1169). Further: test concentration not given here. The note with it: JC-1 mitochondrial potential fluorescence, higher = more signal.
Experiment [19] in a line: JC-1 mitochondrial signal, unstimulated MM1S myeloma – cell-based, JC-1 fluorescence, 24 h, 100 nL compound, profiling panel (AID 1170). Further: test concentration not given here. Particulars: MM1S mitochondrial potential, higher = more signal.
Experiment [20] can be described thus: resazurin metabolic signal in A549 cells – cell-based, resazurin fluorescence, 24 h, PK04 Diversity Set, profiling panel (AID 1171). Further: test concentration not given here. Particulars: A549 viability, higher = more signal, called active from +8 up or from −8 down.

Structures are written as SMILES. Active and inactive are the calls of the source.

NADPH oxidase 5 (Homo sapiens), sequence (Q96PH1 whole entry, looked up): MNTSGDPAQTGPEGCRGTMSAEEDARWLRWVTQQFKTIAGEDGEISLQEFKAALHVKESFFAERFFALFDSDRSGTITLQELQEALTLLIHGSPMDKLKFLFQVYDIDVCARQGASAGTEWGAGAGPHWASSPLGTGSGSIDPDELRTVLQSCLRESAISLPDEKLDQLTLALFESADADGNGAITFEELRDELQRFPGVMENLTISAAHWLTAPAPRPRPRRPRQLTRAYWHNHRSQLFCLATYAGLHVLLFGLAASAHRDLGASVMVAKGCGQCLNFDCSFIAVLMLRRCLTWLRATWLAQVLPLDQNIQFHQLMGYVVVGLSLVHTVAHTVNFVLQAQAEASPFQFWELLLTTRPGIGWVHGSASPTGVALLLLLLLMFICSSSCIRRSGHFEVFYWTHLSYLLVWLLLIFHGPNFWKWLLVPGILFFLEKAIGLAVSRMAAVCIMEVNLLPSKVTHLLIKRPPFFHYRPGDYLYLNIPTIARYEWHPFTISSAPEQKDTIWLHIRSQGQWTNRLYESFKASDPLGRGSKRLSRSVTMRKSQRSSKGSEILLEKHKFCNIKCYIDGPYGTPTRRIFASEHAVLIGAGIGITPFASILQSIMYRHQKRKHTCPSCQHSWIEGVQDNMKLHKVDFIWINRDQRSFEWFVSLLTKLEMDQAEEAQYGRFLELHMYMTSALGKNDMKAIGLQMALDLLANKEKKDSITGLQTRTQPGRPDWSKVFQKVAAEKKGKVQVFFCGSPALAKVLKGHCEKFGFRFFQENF
NADPH oxidase 4 (Homo sapiens), sequence (Q9NPH5 whole entry, looked up): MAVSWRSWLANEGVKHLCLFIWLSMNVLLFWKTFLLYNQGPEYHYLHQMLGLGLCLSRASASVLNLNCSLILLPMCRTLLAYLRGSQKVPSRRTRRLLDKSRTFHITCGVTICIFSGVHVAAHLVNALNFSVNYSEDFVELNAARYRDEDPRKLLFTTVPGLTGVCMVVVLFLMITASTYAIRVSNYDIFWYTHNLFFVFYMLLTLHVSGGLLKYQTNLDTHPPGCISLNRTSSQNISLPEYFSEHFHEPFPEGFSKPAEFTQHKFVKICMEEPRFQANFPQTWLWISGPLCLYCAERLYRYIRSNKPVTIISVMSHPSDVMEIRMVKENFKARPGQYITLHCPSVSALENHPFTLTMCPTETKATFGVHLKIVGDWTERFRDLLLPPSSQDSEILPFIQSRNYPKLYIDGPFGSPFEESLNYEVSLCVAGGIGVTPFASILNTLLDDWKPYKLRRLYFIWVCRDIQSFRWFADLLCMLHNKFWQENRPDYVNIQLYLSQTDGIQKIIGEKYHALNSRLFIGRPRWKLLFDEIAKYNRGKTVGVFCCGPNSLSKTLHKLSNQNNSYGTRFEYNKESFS
NADPH oxidase 2 (Homo sapiens), sequence (P04839 whole entry, looked up): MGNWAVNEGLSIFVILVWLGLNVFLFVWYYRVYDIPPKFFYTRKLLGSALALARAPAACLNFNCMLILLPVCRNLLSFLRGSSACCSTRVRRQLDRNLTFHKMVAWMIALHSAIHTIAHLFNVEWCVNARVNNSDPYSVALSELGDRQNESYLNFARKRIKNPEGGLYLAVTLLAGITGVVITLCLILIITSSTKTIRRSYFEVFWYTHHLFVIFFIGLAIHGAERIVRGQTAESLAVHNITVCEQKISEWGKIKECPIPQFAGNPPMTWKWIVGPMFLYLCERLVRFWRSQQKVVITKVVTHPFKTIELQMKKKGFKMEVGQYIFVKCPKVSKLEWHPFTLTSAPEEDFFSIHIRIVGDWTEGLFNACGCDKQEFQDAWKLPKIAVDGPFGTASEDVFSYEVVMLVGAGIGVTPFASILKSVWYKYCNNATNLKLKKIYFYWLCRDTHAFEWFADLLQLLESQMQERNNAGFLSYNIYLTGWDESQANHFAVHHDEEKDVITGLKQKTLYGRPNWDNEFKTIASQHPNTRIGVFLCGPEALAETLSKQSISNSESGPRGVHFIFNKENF

Turning to `COc1ccc(C(O)C2C=CC3C(=O)N(C)C(=O)C3N2N(c2ccccc2)c2ccccc2)c2ccccc12` (stereo not given), the z-score is -1.24 (inactive) in experiment [1]; 1.24 (inactive) in [3]; 1.4 (inactive) in experiment [4]; 0.39 (inactive) in [5]; 1.32 (inactive) in experiment [6]; -1.19 in experiment [7]. In addition, the z-score was -0.549 (inactive) in experiment [8]; -0.247 (inactive) in experiment [9]; -0.716 in [10]; -0.303 in experiment [11]; -1.6 in experiment [12]; 0.943 in experiment [13]. In addition, the z-score was 0.149 in experiment [14]; 0.2 in [15]; -0.979 in experiment [16]; -0.14 (inactive) in [17]; 0.545 in [18]; -0.67 in experiment [19]. Moreover, the z-score in experiment [20] was -0.738 (inactive). The same molecule yielded a composite z-score in [2] of 0.407.

Regarding `CS(=O)(=O)CCOC(=O)C1=CC(CCCO)=CC(c2ccc(CN3CCCC3)cc2)N(Cc2cccc(OC(F)(F)F)c2)C=C1C(=O)OCCS(C)(=O)=O` (stereo not given), the z-score in [1] was -0.804 (inactive); in [3] it was 1.55 (inactive); in experiment [4], 0.942 (inactive); in experiment [5], 0.128 (inactive); in experiment [6], 0.577 (inactive); in experiment [7] it was 0.219. The z-score in experiment [8] was -0.302 (inactive); in experiment [9] it was -0.764 (inactive); in experiment [10] it was -0.504; in experiment [11], 0.75; in experiment [12], 0.309; in [13], 1.81. The z-score was -1.46 in [14]; -0.697 in experiment [15]; 3.78 in experiment [16]; -0.168 (inactive) in [17]; -0.661 in experiment [18]; -0.935 in experiment [19]. In addition, the z-score in experiment [20] was 0.516 (inactive). In [2], this molecule gave a composite z-score of 0.879.

Consider `CCCC[C@@H]1C[C@H]1[C@@H](NC(=O)c1cccnc1)c1ccc(Cl)cc1`, for which the z-score in [1] was -3.66 (inactive); in experiment [3], 2.29 (inactive); in [4], 1.51 (inactive); in [5], 0.395 (inactive); in experiment [6], 1.03 (inactive); in [7], 0.348. For the same molecule, the z-score in experiment [8] was -0.56 (inactive); in [9], -1.3 (inactive); in experiment [10], 0.715; in experiment [11], -1.01; in experiment [12], -1.38; in experiment [13], -0.114. Also, the z-score in [14] is -2.05; in [15], -3.56; in experiment [16], 1.06; in experiment [17] it was -0.307 (inactive); in experiment [18], -0.249; in experiment [19] it was -1.62. Further, the z-score in [20] was 1.56 (inactive). For the same molecule, the composite z-score in [2] is -0.321.

In the case of `CC(=O)Nc1cc(Br)ccc1C(=O)NCc1ccccc1`, the z-score in [1] is -0.813 (inactive); in experiment [3], 3.88 (inactive); in experiment [4] it was 0.423 (inactive); in [5], 0.0319 (inactive); in [6] it was 0.229 (inactive); in experiment [7], -0.283. For the same molecule, the z-score is -0.714 (inactive) in experiment [8]; -0.427 (inactive) in [9]; -0.393 in [10]; -0.196 in [11]; 0.814 in experiment [12]; -0.0731 in experiment [13]. For the same molecule, the z-score in experiment [14] is -0.0267; in experiment [15] it was 0.0237; in experiment [16], -0.56; in [17], -0.907 (inactive); in experiment [18] it was 0.782; in experiment [19], 1.25. In experiment [20], the z-score was 0.14 (inactive). The composite z-score in experiment [2] is -0.0929.

Take `NC(=O)[C@@H]1[C@H]2C(=O)O[C@H](c3ccccc3)[C@H](c3ccccc3)N2[C@H](c2ccc(O)cc2)[C@@]12C(=O)Nc1ccc(C#CC3=CCCCC3)cc12`: the z-score was -1.1 (inactive) in experiment [1]; 1.78 (inactive) in experiment [3]; 1.07 (inactive) in experiment [4]; -0.491 (inactive) in experiment [5]; 1.27 (inactive) in experiment [6]; -0.7 in [7]. Moreover, the z-score in experiment [8] is 0.615 (inactive); in [9], 0.196 (inactive); in experiment [10], -0.325; in [11], -1.42; in experiment [12] it was -0.0881; in [13] it was -5.06. The z-score in [14] is -3.27; in experiment [15], -4.17; in experiment [16], -3.59; in experiment [17], -1.58 (inactive); in [18] it was -0.88; in experiment [19], -1.94. Further, the z-score in [20] was -0.274 (inactive). Further, the composite z-score in [2] worked out at 1.47.

On to `C=C(/C(=C/C[C@H](OC(=O)c1ccncc1)c1ccc(OCCO)cc1)c1cc(C(=O)OC)ccc1OC)C(C)C`, for which the z-score was 0.936 (inactive) in experiment [1]; 14.5 (active) in experiment [3]; 1.19 (inactive) in [4]; 1.29 (inactive) in [5]; -1.07 (inactive) in experiment [6]; 0.622 in [7]. Further, the z-score in experiment [8] was -1.78 (inactive); in [9], -0.754 (inactive); in [10], -2.43; in [11], 0.0699; in [12] it was 1.62; in [13], -0.274. Moreover, the z-score in experiment [14] was -0.158; in experiment [15], -1.9; in experiment [16], 0.751; in [17] it was 0.111 (inactive); in [18] it was -0.143; in experiment [19] it was 0.503. In addition, the z-score in experiment [20] is 0.827 (inactive). The same molecule came in with a composite z-score in [2] of 0.0455.

On to `C=CC[C@]12N=C(c3ccc(OCCCO)cc3)O[C@H]1c1ccccc1N(CCS(=O)(=O)c1ccccc1)C2=O`, for which the z-score in experiment [1] was -0.913 (inactive); in experiment [3] it was 31.2 (active); in experiment [4], 28 (active); in experiment [5], 2.35 (inactive); in experiment [6], 7.99 (inactive); in experiment [7], 0.852. Also, the z-score in experiment [8] was -2.24 (inactive); in experiment [9], 0.939 (inactive); in experiment [10], -2.12; in experiment [11], 0.289; in experiment [12], 0.839; in experiment [13], 0.324. For the same molecule, the z-score in [14] was -1.68; in [15] it was -0.916; in [16], 0.134; in [17], 1.73 (inactive); in [18] it was -1.01; in experiment [19], -1.25. Besides, the z-score in [20] is -1.02 (inactive). For the same molecule, the composite z-score in [2] was 0.204.

In the case of `O=C(CS)NCCCCCNC(=O)[C@@H]1C[C@@H]2C(=O)NCC(=O)N2[C@@H]1c1ccc(O)cc1`, the z-score in experiment [1] is 1.6 (inactive); in experiment [3], 0.802 (inactive); in [4] it was 0.0605 (inactive); in experiment [5] it was -0.194 (inactive); in [6], 0.179 (inactive); in experiment [7], -0.259. The z-score in [8] was 1.18 (inactive); in [9], -0.584 (inactive); in experiment [10] it was 1.67; in experiment [11], 0.347; in [12], 0.136; in experiment [13], -1.19. Moreover, the z-score in experiment [14] was -0.403; in experiment [15], -0.727; in experiment [16] it was 1.14; in experiment [17], -0.00814 (inactive); in experiment [18] it was 0.852; in [19], 0.158. In addition, in experiment [20], the z-score was -1.31 (inactive). In addition, the composite z-score in experiment [2] is -0.101.

With `CCCC=C(CCC)[C@@H](NC(=O)OCC(C)C)c1ccccc1`, the z-score was -1.93 (inactive) in [1]; -0.725 (inactive) in [3]; -0.732 (inactive) in [4]; 0.455 (inactive) in experiment [5]; -1.61 (inactive) in experiment [6]; 1.44 in experiment [7]. For the same molecule, the z-score is -4.11 (inactive) in experiment [8]; -3.58 (inactive) in [9]; -2.7 in experiment [10]; -0.628 in experiment [11]; 0.722 in [12]; -0.927 in experiment [13]. Also, the z-score in [14] was -0.0228; in experiment [15] it was -1.71; in experiment [16], 0.485; in [17], -0.594 (inactive); in [18], 0.0132; in [19], -0.558. Also, the z-score in experiment [20] was 0.292 (inactive). The same molecule displayed a composite z-score in [2] of 2.47.
